PubChem BioAssay
Where “and” joins values, the source holds several entries; their conditions need not be identical. Equal entries are not always repeated. A number with no mark means an inactive call. Calls of active or inactive are those of the source. How the calls were made is not given here.

How the values were obtained:
[1] = test system: Botulinum neurotoxin type F light chain protease (Clostridium botulinum); experiment: Botulinum neurotoxin type F light chain protease inhibition, multiplex microsphere flow cytometry, validation set (AID 588459); conditions: multiplex microsphere protease substrate cleavage assay, at 10 µM, hits give high values
[2] = molecular target: Botulinum neurotoxin type A (Clostridium botulinum) (UniProt P0DPI0); experiment: BoNT/A light chain protease inhibitors, biochemical, multiplex microsphere flow cytometry, validation set (AID 588460); conditions: at 10 µM, hits give high values
[3] = molecular target: Lethal factor (Bacillus anthracis) (UniProt P15917); experiment: Lethal factor protease inhibitors, Bacillus anthracis, multiplex microsphere cleavage assay, validation set (AID 588461); conditions: flow cytometry, at 10 µM, hits give high values

Row | SMILES | inhibition [1] | inhibition [2] [%] | inhibition [3]
1 | Nc1nc2c(nc(SCc3ccccc3Br)n2C2OC(CO)C(O)C2O)c(=O)[nH]1 (stereo unspecified) | -2.6% | -1.9 | -1.1%
2 | O=C(NC1CCCCC1)N1CCc2[nH]c3ccccc3c2C1 | 36.5% (active) | 3.5 | 5%
3 | COC1CCCCC1Nc1ccc(C)c(C)c1 (stereo unspecified) | 1.5% | -0.1 | -5.5%
4 | COc1ccc(C(=O)NC(=O)NC2(C(Cl)(Cl)Cl)OCCO2)cc1 | 0.9% | -1.2 | 3.1%
5 | O=C(Cc1ccccc1)NNC(=O)Cc1ccccc1 | 0.3% | 1.7 | -1.2%
6 | COc1cc(Cl)cc2c1Sc1ccccc1/C2=C/CCN(C)C | -4.5% | -1.1 | -16.6%
7 | Cc1ccc2c(CN3CCN(Cc4ccc5c(c4)OCO5)CC3)cc(=O)oc2c1C | -2.8% | 0.6 | -5.7%
8 | COc1cc2ccc(=O)oc2c(O)c1OCC=C(C)C | -4.9% | 1.4 | 1.2%
9 | CC(C)CCc1noc(CN2CCC(CCN3CCCC3=O)CC2)n1 | 1% | 0.2 | 3.1%
10 | COc1cc2nc(N3CCN(C(=O)C4CCCO4)CC3)nc(N)c2cc1OC (stereo unspecified) | 3.3% and 1.5% | 0 | -5.7% and -7.8%
11 | CC(=O)N(CCC(Cc1ccccc1)c1ccco1)Cc1ccco1 (stereo unspecified) | 1.4% | 1.7 | 0.3%
12 | CCc1cccc2c1NC1(CCCC1)CC2C (stereo unspecified) | – | -1.3 | 167% (active)
13 | O=C(O)CCNC(=O)c1ccccc1 | – | – | -7.3%
14 | COc1ccccc1OS(=O)(=O)c1ccc(NC(C)=O)cc1 | -1.9% | 1.2 | 3%
15 | CN1CCc2cccc3c2[C@H]1Cc1ccc(O)c(O)c1-3 | – | -6.5 | -33.9%
16 | O=C1OC(=O)C2C1[C@@H]1CC[C@H]2O1 (stereo partly specified) | 1.3% | 0.8 | -0.9%
17 | Cc1ccc(C)c(OCCCC(C)(C)C(=O)O)c1 | 1.7% | -0.3 | 1.8%
18 | O=C1OCCN1/N=C/c1ccc([N+](=O)[O-])o1 | 2.9% | -0.4 | -8.7%
19 | COc1cccc(OC)c1C(=O)Nc1nc2ccc([N+](=O)[O-])cc2s1 | 7.7% | 3.3 | 7.5%
20 | NCCCC(=O)O | – | – | 0.3%
21 | CC(C)Oc1cccc(C(=O)N2CCCC2)c1 | 2.3% | -0.3 | -5.2%
22 | CCc1nc(N)nc(N)c1-c1ccc(Cl)cc1 | 0.4% | -0.6 | -2.6%
23 | Cc1ccc(O)c(CCc2ccccc2)n1 | 1.3% | 0.5 | -5.5%
24 | CC(C)NCC(O)COc1ccc(CC(N)=O)cc1 (stereo unspecified) | – | -1.9 | -2.4%
25 | COc1ccc(/C=C2\CCc3ccccc3C2=O)c(OC)c1OC | 6.4% | 0.8 | 3.9%
26 | Nc1nc2c(ncn2COCCO)c(=O)[nH]1 | – | – | 0.4%

Row | SMILES | inhibition [1] | inhibition [2] [%] | inhibition [3]
27 | CCN(CC)CCNC(=O)c1ccc(N)cc1 | – | – | 2.4%
28 | COc1ccc(C2(CCN=Cc3ccc(N(C)C)cc3)CCOC(C)(C)C2)cc1 (stereo unspecified) | 9.1% | 1.6 | -2%
29 | CCOc1ccc(C(=O)N2CCCC2C(=O)O)cc1 (stereo unspecified) | -1.3% | 0.5 | 1.5%
30 | CC(=O)[C@H]1CC[C@H]2[C@@H]3CCC4=CC(=O)CC[C@]4(C)[C@H]3CC[C@]12C | 2.7% | 1.5 | 3.1%
31 | CN(C)CCC(c1ccc(Cl)cc1)c1ccccn1 (stereo unspecified) | – | -0.2 | –
32 | CC(C)(C)c1ccc(C(O)CCCN2CCC(C(O)(c3ccccc3)c3ccccc3)CC2)cc1 (stereo unspecified) | – | -2.5 | -3.6%
33 | Cc1nnc(SCC2=C(C(=O)O)N3C(=O)[C@@H](NC(=O)Cn4cnnn4)[C@H]3SC2)s1 | – | – | 0.6%
34 | CCN(CC)CCOC(=O)C(c1ccccc1)c1ccccc1 | 1.8% | -1.6 | -3.7%
35 | CC(C)OC(=O)C(C)(C)Oc1ccc(C(=O)c2ccc(Cl)cc2)cc1 | – | – | -0.7%
36 | CN(C)CCCN1c2ccccc2CCc2ccc(Cl)cc21 | – | -0.7 | -1.4%
37 | O=C(c1ccco1)N(CCC(c1ccccc1)c1ccco1)Cc1ccco1 (stereo unspecified) | -0.1% | -0.1 | 3.5%
38 | O=C1CC2(CCCC2)CC(=O)N1CCCCN1CCN(c2ncccn2)CC1 | – | 0.2 | 6.7%
39 | O=C(c1cccnc1)N1N=C(C2CC2)CC1(O)C(F)(F)F (stereo unspecified) | 2% | 1 | 4.2%
40 | O=C(O)c1cc2cc(Cl)cc(Cl)c2oc1=O | -2.3% | 0.4 | 1.1%
41 | Cc1cnc(NC(=O)C2=C(O)c3ccccc3S(=O)(=O)N2C)s1 | – | – | 1.4%
42 | O=C(COc1ccccc1)Nc1ccc2c(c1)C(=O)N(CC1CCCO1)C2=O (stereo unspecified) | -0.5% | -0.9 | 4.5%
43 | COc1cc(NC(=S)NN2CCN(C)CC2)cc(OC)c1OC | 5.5% | -0.6 | -5.6%
44 | CCc1cc(-c2[nH]ncc2-c2ccc3c(c2)OCO3)c(O)cc1O | -0.4% | -0.4 | 2.3%
45 | C/C(=N\NC(=O)C1(C)CC1(Br)Br)c1ccc([N+](=O)[O-])cc1 (stereo unspecified) | 2.6% | 0.4 | -7.9%
46 | C[C@H](CS)C(=O)N1CCC[C@H]1C(=O)O | – | – | -1.8%
47 | CC(C(=O)O)c1cccc(C(=O)c2ccccc2)c1 (stereo unspecified) | – | -1.5 | 5.8%
48 | Cc1cc(OCC(=O)C(C)(C)C)c2c(C)c(C)c(=O)oc2c1 | -1.4% | 0.5 | 0.7%
49 | COc1ccc(C(=O)Oc2ccc3c(C)cc(=O)oc3c2C(C)=O)cc1 | 0.7% | -0.3 | 3%
50 | CN1CCc2cccc3c2[C@@H]1Cc1ccc(O)c(O)c1-3 | – | -6.6 | -53.3%
51 | CC[C@H](C)C(=O)O[C@H]1C[C@@H](C)C=C2C=C[C@H](C)[C@H](CC[C@@H]3C[C@@H](O)CC(=O)O3)[C@H]21 | – | 0.7 | 10.4%
